# Experimental data as given in PubChem BioAssay (Tox21).
# Results filed as inconclusive are left out. The source made the active and inactive calls. Unless noted, the call rests on the fitted dose curve; in most records, active means well fitted curve in the direction sought with a large enough effect in the repeat runs; inconclusive means weak or mixed curves; inactive means no such curve, though single readings can be large; an effect the other way counts as inactive or inconclusive.
# Assay: qHTS assay to identify small molecule agonists of the progesterone receptor (PR) signaling pathway - cell viability counter screen (AID 1346799; calls by dose curve; further: nearly all actives have a fitted effect of over 45% in size)
# Details: PR-UAS-bla HEK293T viability, CellTiter-Glo luminescence, 16 h; series mostly up to 92.4 µM; activity change, negative = cytotoxicity: at the top concentration
# Summary of the method: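 Cytotoxicity in PR-bla HEK293T cells: 16 h compound, 37C; CellTiter-Glo added post-FRET read; luminescence after 30 min RT.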
# On the % scale 0 is the no-effect control and ±100 the full control effect; potency means the concentration at half of the fitted maximal effect.
SMILES,"activity change, negative = cytotoxicity",Potency
O=CC(Br)(Br)Br,-3.33% (inactive),–
O=c1ssc(Cl)c1Cl,2.75% (inactive),–
CC(C)(c1ccc(O)c(-c2ccccc2)c1)c1ccc(O)c(-c2ccccc2)c1,–,30.6 µM (active)

# Assay: qHTS assay to identify small molecule antagonists of the TGF-beta/Smad signaling pathway - cell viability counter screen (AID 1346824); further: nearly all actives have a fitted effect of over 50% in size
# Details: SBE-bla HEK293T viability, CellTiter-Glo luminescence; series mostly up to 76.8 µM; viability change, negative = cytotoxic: at the top concentration
# Summary of the method: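 Cytotoxicity counter-screen run in the same wells as the beta-lactamase Smad reporter read: CellTiter-Glo luminescence after 30 min at room temperature. HEK 293T SBE-bla cells had 5 hr compound exposure at 37 C with TGF-beta1 (0.25 ng/mL stock).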
SMILES,"viability change, negative = cytotoxic",Potency
Cc1cc(C)c(C2=C(OC(=O)CC(C)(C)C)C3(CCCC3)OC2=O)c(C)c1,4.01% (inactive),–
O=C(CBr)c1ccc(O)cc1,-0.562% (inactive),–
O=C1NCN(c2ccccc2)C12CCN(CC1COc3ccccc3O1)CC2 (stereo not given),-5.69% [at 35.3 µM] (inactive),–
COC(=O)N(C(=O)N1CO[C@@]2(C(=O)OC)Cc3cc(Cl)ccc3C2=N1)c1ccc(OC(F)(F)F)cc1,-28.2% (inactive),–
CCCCCCCCCC[N+](C)(C)CCCCCCCCCC,–,43.6 µM (active)
Cc1cc(C(C)(C)c2cc(C)c(O)c(C)c2)cc(C)c1O,7.74% (inactive),–
COc1ccc(OC)c(C=O)c1,-0.232% (inactive),–
C[C@]12CC[C@H]3[C@@H](CCC4=CC(=O)CC[C@@]43C)[C@@H]1CC[C@@H]2O,-2.92% (inactive),–
CC(=O)O[C@H]1CC[C@@]2(C)C(=CC[C@@H]3[C@@H]2CC[C@]2(C)C(=O)CC[C@@H]32)C1,-16.5% (inactive),–
O=[N+]([O-])c1cc(C(F)(F)F)c(Cl)c([N+](=O)[O-])c1Cl,–,49 µM (active)
O=C(CCCN1CCC2(CC1)C(=O)NCN2c1ccccc1)c1ccc(F)cc1,4.62% [at 35.3 µM] (inactive),–
CN(C)[C@@H]1C(=O)C(C(N)=O)=C(O)[C@@]2(O)C(=O)C3=C(O)c4c(O)ccc(Cl)c4[C@@](C)(O)[C@H]3C[C@@H]12,0.0835% (inactive),–
Oc1c(Cl)c(Cl)cc(Cl)c1Cl,-15.4% (inactive),–
CC(=O)C(Cl)(Cl)Cl,-18.3% (inactive),–
CN(C)C(=S)[S-].CN(C)C(=S)[S-].[Cu+2],–,4.23 µM (active)
CC(=O)[O-].CC(=O)[O-].[Hg+2],–,13.8 µM (active)
COc1cccc2c1C(=O)c1c(O)c3c(c(O)c1C2=O)C[C@@](O)(C(=O)CO)CC3OC1CC(N2CCOC(OC)C2)C(O)C(C)O1 (stereo not given in full),1.39% [at 35.3 µM] (inactive),–
Cc1cc(C(F)(C(F)(F)F)C(F)(F)F)ccc1NC(=O)c1cccc(I)c1C(=O)NC(C)(C)CS(C)(=O)=O,-11.2% [at 35.3 µM] (inactive),–
C[C@H]1CC[C@@H]2[C@@H](C)[C@H]3[C@H](C[C@H]4[C@@H]5CC=C6CC(O[C@@H]7O[C@H](CO)[C@H](O)[C@H](O[C@@H]8O[C@H](CO)[C@@H](O)[C@H](O)[C@H]8O)[C@H]7O[C@H]7O[C@@H](C)[C@H](O)[C@@H](O)[C@H]7O)CC[C@]6(C)[C@H]5CC[C@]34C)N2C1 (stereo not given in full),–,12.7 µM (active)
C[C@@H]1CC[C@@]2(OC1)O[C@H]1[C@@H](O)[C@H]3[C@@H]4CC[C@H]5C[C@@H](O[C@@H]6O[C@H](CO)[C@H](O[C@@H]7O[C@H](CO)[C@@H](O)[C@H](O[C@@H]8OC[C@@H](O)[C@H](O)[C@H]8O)[C@H]7O[C@@H]7O[C@H](CO)[C@@H](O)[C@H](O[C@@H]8O[C@H](CO)[C@@H](O)[C@H](O)[C@H]8O)[C@H]7O)[C@H](O)[C@H]6O)[C@H](O)C[C@]5(C)[C@H]4CC[C@]3(C)[C@H]1[C@@H]2C,–,23.2 µM (active)
O=S(=O)(c1ccc(Cl)cc1)c1ccc(Cl)cc1,-4.06% (inactive),–
O=C(O)COc1nc(Cl)c(Cl)cc1Cl,2.75% (inactive),–
CC(C)OC(=O)C(O)(c1ccc(Cl)cc1)c1ccc(Cl)cc1,-11.9% (inactive),–
CC1(C)CC/C(=C/c2ccc(Cl)cc2)C1(O)Cn1cncn1 (stereo not given),-13.5% (inactive),–
c1cc[c]([Sb]([c]2ccccc2)[c]2ccccc2)cc1,10.3% (inactive),–
[CH3][Hg][Cl],-18.9% (inactive),–
[Hg+2].[I-].[I-],–,49 µM (active)
CC(C)(O)c1cnn2c(-c3ccc(F)c(-c4c(F)cccc4C#N)c3)cnc2n1,-0.117% (inactive),–
CC(C)OC(=S)S,-13.6% (inactive),–
CC(C)[C@H](C(=O)O[C@H](C#N)c1cccc(Oc2ccccc2)c1)c1ccc(Cl)cc1,-19.3% (inactive),–

# Assay: qHTS assay to identify small molecule agonists of the TGF-beta/Smad signaling pathway - cell viability counter screen (AID 1346829); further: nearly all actives have a fitted effect of over 45% in size; on activity change, negative = cytotoxicity: top concentration of the series differs between compounds
# Details: SBE-bla HEK293T viability, CellTiter-Glo luminescence, 5 h; series mostly up to 76.8 µM; activity change, negative = cytotoxicity: at the top concentration
# Summary of the method: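 HEK 293T SBE-bla line, 5 hr compound exposure at 37 C, multiplexed CellTiter-Glo viability read by luminescence.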
SMILES,"activity change, negative = cytotoxicity",Potency
Cc1cc(C)c(C2=C(OC(=O)CC(C)(C)C)C3(CCCC3)OC2=O)c(C)c1,-6.23% (inactive),–
O=C(CBr)c1ccc(O)cc1,4.7% (inactive),–
Nc1ccc(Sc2ccc(N)cc2)cc1,-15.2% (inactive),–
O=C1NCN(c2ccccc2)C12CCN(CC1COc3ccccc3O1)CC2 (stereo not given),-5.34% [at 35.3 µM] (inactive),–
COC(=O)N(C(=O)N1CO[C@@]2(C(=O)OC)Cc3cc(Cl)ccc3C2=N1)c1ccc(OC(F)(F)F)cc1,-21.5% (inactive),–
CCCCCCCCCC[N+](C)(C)CCCCCCCCCC,–,38.9 µM (active)
C[C@]12CC[C@H]3[C@@H](CCC4=CC(=O)CC[C@@]43C)[C@@H]1CC[C@@H]2O,-5.43% (inactive),–
CC(=O)O[C@H]1CC[C@@]2(C)C(=CC[C@@H]3[C@@H]2CC[C@]2(C)C(=O)CC[C@@H]32)C1,-18.5% (inactive),–
O=[N+]([O-])c1cc(C(F)(F)F)c(Cl)c([N+](=O)[O-])c1Cl,–,49 µM (active)
O=C(CCCN1CCC2(CC1)C(=O)NCN2c1ccccc1)c1ccc(F)cc1,3.12% [at 35.3 µM] (inactive),–
[Cd+2].[Cl-].[Cl-],-26.9% (inactive),–
Oc1c(Cl)c(Cl)cc(Cl)c1Cl,-8.57% (inactive),–
CC(=O)C(Cl)(Cl)Cl,-25.5% (inactive),–
CC(=O)[O-].CC(=O)[O-].[Hg+2],–,24.5 µM (active)
COc1cccc2c1C(=O)c1c(O)c3c(c(O)c1C2=O)C[C@@](O)(C(=O)CO)CC3OC1CC(N2CCOC(OC)C2)C(O)C(C)O1 (stereo not given in full),4.56% [at 35.3 µM] (inactive),–
C[C@H]1CC[C@@H]2[C@@H](C)[C@H]3[C@H](C[C@H]4[C@@H]5CC=C6CC(O[C@@H]7O[C@H](CO)[C@H](O)[C@H](O[C@@H]8O[C@H](CO)[C@@H](O)[C@H](O)[C@H]8O)[C@H]7O[C@H]7O[C@@H](C)[C@H](O)[C@@H](O)[C@H]7O)CC[C@]6(C)[C@H]5CC[C@]34C)N2C1 (stereo not given in full),–,12.7 µM (active)
C[C@@H]1CC[C@@]2(OC1)O[C@H]1[C@@H](O)[C@H]3[C@@H]4CC[C@H]5C[C@@H](O[C@@H]6O[C@H](CO)[C@H](O[C@@H]7O[C@H](CO)[C@@H](O)[C@H](O[C@@H]8OC[C@@H](O)[C@H](O)[C@H]8O)[C@H]7O[C@@H]7O[C@H](CO)[C@@H](O)[C@H](O[C@@H]8O[C@H](CO)[C@@H](O)[C@H](O)[C@H]8O)[C@H]7O)[C@H](O)[C@H]6O)[C@H](O)C[C@]5(C)[C@H]4CC[C@]3(C)[C@H]1[C@@H]2C,–,20.7 µM (active)
O=S(=O)(c1ccc(Cl)cc1)c1ccc(Cl)cc1,-7.25% (inactive),–
CCCCCCCCCCCCCC[P+](CCCCCC)(CCCCCC)CCCCCC (tested in a mixture with another compound),–,49 µM (active)
CC(C)OC(=O)C(O)(c1ccc(Cl)cc1)c1ccc(Cl)cc1,-17.2% (inactive),–
O=c1ssc(Cl)c1Cl,-24.2% (inactive),–
CC1(C)CC/C(=C/c2ccc(Cl)cc2)C1(O)Cn1cncn1 (stereo not given),-3.43% (inactive),–
[CH3][Hg][Cl],-12.8% (inactive),–
[Hg+2].[I-].[I-],–,54.9 µM (active)
CC(C)(c1ccc(O)c(-c2ccccc2)c1)c1ccc(O)c(-c2ccccc2)c1,–,34.7 µM (active)
CC(C)OC(=S)S,-17.8% (inactive),–
C=CC(=O)OCC(COC(=O)C=C)(COC(=O)C=C)COC(=O)C=C,–,49 µM (active)
